# Reference: PubChem BioAssay (Tox21)
# Inconclusive results are not listed. Active and inactive are the calls of the source. Calls come from the whole dose curve; as a rule, active = well fitted curve in the direction sought with a large enough effect in the repeat runs; inconclusive = weak or mixed curves; inactive = no such curve, though single readings can be large; an effect the other way counts as inactive or inconclusive.
# Experiment: qHTS RealTime-Glo MT Cell Viability Assay in HEK293 cells - 24 hour (AID 1224886); note: nearly all actives have a fitted effect of over 50% in size; note: potency is the fitted concentration of half-maximal effect; for activity change, negative = cytotoxicity: top concentration of the series differs between compounds
# Settings: RealTime-Glo luminescence; series mostly up to 76.8 µM; activity change, negative = cytotoxicity: at the top concentration
# Method in brief: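 Cells + reagent dispensed (600 cells/well, HEK293) → 5 h at 37 C/5% CO2 → 23 nL compound in DMSO pinned → 40 h at 37 C → luminescence read at 0, 8, 16, 24, 32, 40 h.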
# % is set by controls: 0 for no effect and ±100 for the full control effect.
SMILES,"activity change, negative = cytotoxicity",Potency
CC(C(=O)O)c1ccc2c(c1)Cc1cccnc1O2 (stereo unspecified),0.141% [at 35.3 µM] (inactive),
Cc1cc(SC2=C(O)C[C@@](CCc3ccc(N)cc3)(C(C)C)OC2=O)c(C(C)(C)C)cc1CO,1.9% (inactive),
Oc1ccc(CCNCCCCCCNCCc2ccccc2)cc1O,,23.9 µM (active)
CC(C)CCCCCCCOC(=O)c1ccc(C(=O)OCCCCCCCC(C)C)c(C(=O)OCCCCCCCC(C)C)c1,3.03% (inactive),
Cc1ccc(NC(=O)c2ccc(CN3CCN(C)CC3)cc2)cc1Nc1nccc(-c2cccnc2)n1,,21.3 µM (active)
O=S(=O)(O)c1cc(Cl)c(Cl)cc1Cl,2.56% (inactive),
Cc1nc(C)c(C)nc1C,9.89% (inactive),
O=C(Cl)c1cc(Cl)cc(Cl)c1,-5.58% (inactive),
c1ccc(CCNc2nc(-c3ccccc3)cs2)cc1,-12.8% [at 35.3 µM] (inactive),
CC(C)(C)c1ccc(CCC=O)cc1,-1.28% (inactive),
CC(C)(Cc1c[nH]c2ccccc12)NCC(O)COc1ccccc1C#N (stereo unspecified),,9.52 µM (active)
CCCC(=O)OCCC(C)C,-0.639% (inactive),
CC1=C(C)C(=O)C(CCCCC#CCCCC#CCO)=C(C)C1=O,,0.601 µM (active)
C=CC(C)CCC=C(C)C (stereo unspecified),5.65% (inactive),
O=C(c1ccc(Cl)cc1)c1ccc(Cl)cc1,-20.3% (inactive),
CCC(=O)O[C@]1(C(=O)COC)[C@@H](C)C[C@H]2[C@@H]3CCC4=CC(=O)C=C[C@]4(C)C3(F)[C@@H](O)C[C@@]21C (stereo partly specified),-10.5% [at 35.3 µM] (inactive),
C=C[Si](OCC)(OCC)OCC,16% (inactive),
Oc1ccc(Oc2ccccc2)cc1,,16.5 µM (active)
C=CC(O)CCCCC (stereo unspecified),0.461% (inactive),
O=C(OCCOCCOCCOC(=O)c1ccccc1)c1ccccc1,9.39% (inactive),
c1ccc(CN(Cc2ccccc2)Cc2ccccc2)cc1,5.51% (inactive),
CCCCCCCCCCCCSCCOCCO,-13.8% [at 35.3 µM] (inactive),
CC(C)=CCC/C(C)=C/C=N/O,-18.8% (inactive),
Cc1c(N=C=O)cccc1N=C=O,16.3% (inactive),
CCC(CC)C(=O)O,11.4% (inactive),
O=C(O)c1ccccc1-n1cc(C(=O)O)c(=O)c2cc(Nc3c(F)cc(F)cc3Cl)c(Cl)cc21,-1.6% (inactive),
Clc1cc(Cl)c2c(c1)N=C1CCCCCN1C2,,19 µM (active)
C=C[Si]1(C)O[Si](C)(C=C)O[Si](C)(C=C)O[Si](C)(C=C)O1 (stereo unspecified),0.0516% (inactive),
CCOC(C)OCC,-0.106% (inactive),

# Experiment: qHTS RealTime-Glo MT Cell Viability Assay in HEK293 cells - 8 hour (AID 1224887); note: nearly all actives have a fitted effect of over 50% in size; note: potency is the fitted concentration of half-maximal effect; for activity change, negative = cytotoxicity: top concentration of the series differs between compounds
# Settings: RealTime-Glo luminescence; series mostly up to 76.8 µM; activity change, negative = cytotoxicity: at the top concentration
# Method in brief: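 Kinetic, non-lysing viability readout. Seed HEK293 (600/well) with reagent, incubate 5 h at 37 C/5% CO2, pin 23 nL compound in DMSO, incubate at 37 C, read luminescence at 0, 8, 16, 24, 32, 40 h.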
SMILES,"activity change, negative = cytotoxicity",Potency
CC(C(=O)O)c1ccc2c(c1)Cc1cccnc1O2 (stereo unspecified),-1.16% [at 35.3 µM] (inactive),
Cc1cc(SC2=C(O)C[C@@](CCc3ccc(N)cc3)(C(C)C)OC2=O)c(C(C)(C)C)cc1CO,-4.67% (inactive),
O=Cc1ccc(Cl)c([N+](=O)[O-])c1,-21.1% (inactive),
CC(C)CCCCCCCOC(=O)c1ccc(C(=O)OCCCCCCCC(C)C)c(C(=O)OCCCCCCCC(C)C)c1,-1.12% (inactive),
O=S(=O)(O)c1cc(Cl)c(Cl)cc1Cl,2.87% (inactive),
Cc1nc(C)c(C)nc1C,16.8% (inactive),
O=C(Cl)c1cc(Cl)cc(Cl)c1,-8.32% (inactive),
O=C(N[C@@H](Cc1ccccc1)[C@@H](O)C(=O)N1C[C@@H](O)[C@@H](O)C1)c1cc2cc(Cl)ccc2[nH]1,-7.14% (inactive),
CC(C)(C)c1ccc(CCC=O)cc1,0.201% (inactive),
CC(C)(Cc1c[nH]c2ccccc12)NCC(O)COc1ccccc1C#N (stereo unspecified),,7.56 µM (active)
CCOC(=O)CC(O)(CC(=O)OCC)C(=O)OCC,14.5% (inactive),
CCCC(=O)OCCC(C)C,-2.98% (inactive),
CC1=C(C)C(=O)C(CCCCC#CCCCC#CCO)=C(C)C1=O,,0.535 µM (active)
C=CC(C)CCC=C(C)C (stereo unspecified),1.74% (inactive),
O=C(c1ccc(Cl)cc1)c1ccc(Cl)cc1,-22.8% (inactive),
CCC(=O)O[C@]1(C(=O)COC)[C@@H](C)C[C@H]2[C@@H]3CCC4=CC(=O)C=C[C@]4(C)C3(F)[C@@H](O)C[C@@]21C (stereo partly specified),5.35% [at 35.3 µM] (inactive),
COC(=O)C(C)(C)C,-16.5% (inactive),
C=C[Si](OCC)(OCC)OCC,19.1% (inactive),
Oc1ccc(Oc2ccccc2)cc1,,16.5 µM (active)
C=CC(O)CCCCC (stereo unspecified),-1.41% (inactive),
c1ccc(CN(Cc2ccccc2)Cc2ccccc2)cc1,0.625% (inactive),
CCCCCCCCCCCCSCCOCCO,-0.42% [at 35.3 µM] (inactive),
Cc1c(N=C=O)cccc1N=C=O,5.22% (inactive),
CCC(CC)C(=O)O,13.7% (inactive),
O=C(O)c1ccccc1-n1cc(C(=O)O)c(=O)c2cc(Nc3c(F)cc(F)cc3Cl)c(Cl)cc21,1.99% (inactive),
CCCN(C1CCN(C(=O)C2CCNCC2)CC1)[C@@H]1CCc2ccc(OC)cc2C1,-20.7% (inactive),
C=C[Si]1(C)O[Si](C)(C=C)O[Si](C)(C=C)O[Si](C)(C=C)O1 (stereo unspecified),-8.27% (inactive),
CCOC(C)OCC,2.39% (inactive),

# Experiment: A CellTox Green Cytotoxicity Assay to monitor cytotoxicity in HEK293 cells - 16 hour (AID 1224888); note: nearly all actives have a fitted effect of over 35% in size
# Settings: CellTox Green fluorescence; series mostly up to 76.8 µM; activity change: at the top concentration
# Method in brief: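 Real-time, in one plate: 600 HEK293 cells/well with dead-cell DNA dye, pinned compound after 5 h, 37 C incubation over 40 h; viable cells give no appreciable fluorescence.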
row,SMILES,activity change
1,Cc1cc(SC2=C(O)C[C@@](CCc3ccc(N)cc3)(C(C)C)OC2=O)c(C(C)(C)C)cc1CO,-11.6% (inactive)
2,Oc1ccc(CCNCCCCCCNCCc2ccccc2)cc1O,"-1.33% [at 35.3 µM, stronger effect = higher value] (inactive)"
3,CCN(CCCCOC(=O)c1ccc(OC)c(OC)c1)C(C)Cc1ccc(OC)cc1 (stereo unspecified),"-13.7% [at 35.3 µM, stronger effect = higher value] (inactive)"
4,O=Cc1ccc(Cl)c([N+](=O)[O-])c1,-1.1% (inactive)
5,CC(C)CCCCCCCOC(=O)c1ccc(C(=O)OCCCCCCCC(C)C)c(C(=O)OCCCCCCCC(C)C)c1,-4.2% (inactive)
6,Cc1ccc(NC(=O)c2ccc(CN3CCN(C)CC3)cc2)cc1Nc1nccc(-c2cccnc2)n1,"-0.726% [at 35.3 µM, stronger effect = higher value] (inactive)"
7,O=S(=O)(O)c1cc(Cl)c(Cl)cc1Cl,9.87% (inactive)
8,Cc1nc(C)c(C)nc1C,-1.2% (inactive)
9,CCn1nc(Cc2ccccc2)cc1C1CCN(C[C@H]2C[C@H](N(C)[C@@H](C(=O)O)C(C)C)C[C@@H]2c2cccc(F)c2)CC1,8.19% (inactive)
10,O=C(N[C@@H](Cc1ccccc1)[C@@H](O)C(=O)N1C[C@@H](O)[C@@H](O)C1)c1cc2cc(Cl)ccc2[nH]1,19.5% (inactive)
11,CC(C)(C)c1ccc(CCC=O)cc1,4.24% (inactive)
12,CC(C)(Cc1c[nH]c2ccccc12)NCC(O)COc1ccccc1C#N (stereo unspecified),"-4.6% [at 35.3 µM, stronger effect = higher value] (inactive)"
13,CCOC(=O)CC(O)(CC(=O)OCC)C(=O)OCC,1.11% (inactive)
14,CCCC(=O)OCCC(C)C,-0.454% (inactive)
15,CC1=C(C)C(=O)C(CCCCC#CCCCC#CCO)=C(C)C1=O,"6.58% [at 35.3 µM, stronger effect = higher value] (inactive)"
16,C[C@H](CN1CCCC1)C(=O)c1ccc(C(F)(F)F)cc1,"12.1% [at 35.3 µM, stronger effect = higher value] (inactive)"
17,C=CC(C)CCC=C(C)C (stereo unspecified),6.65% (inactive)
18,C=C[Si](OCC)(OCC)OCC,-4.53% (inactive)
19,Oc1ccc(Oc2ccccc2)cc1,21.5% (inactive)
20,C=CC(O)CCCCC (stereo unspecified),-2.55% (inactive)
21,O=C(OCCOCCOCCOC(=O)c1ccccc1)c1ccccc1,17.4% (inactive)
22,c1ccc(CN(Cc2ccccc2)Cc2ccccc2)cc1,0.135% (inactive)
23,CCCCCCCCCCCCSCCOCCO,"0.692% [at 35.3 µM, stronger effect = higher value] (inactive)"
24,O=C(O)c1ccccc1-n1cc(C(=O)O)c(=O)c2cc(Nc3c(F)cc(F)cc3Cl)c(Cl)cc21,1.05% (inactive)
